Laboratory results from PubChem BioAssay AID1259421 (Broad Institute, 2018).
“And” between values parts separate entries of the source, which are not always exact repeats. Identical values can stand only once. In all, about 6,400 compounds went through this assay and about 610 (9.5%) were called active. Rule as the data show it: active = activity change below about -70%; inconclusive = no clear call, values can overlap the other calls; inactive = above that. The full list was thinned out, with actives kept by preference. Some compounds were tested as several samples or in several runs, with calls that do not always agree.

Assay: Toxoplasma gondii ME49Luc growth in HeLa cells, luciferase, no IFN-y, primary screen (AID 1259421)
Details: T. gondii ME49Luc in HeLa, 72 h, stronger effect = lower value, concentration not given here

| Compound | activity change, negative = inhibition |
| --- | --- |
| CCC(CC)(NC(=O)C(C)C)C(=O)N[C@@H](CCCN=C(N)N)C(=O)NC1(C(=O)NC(c2ccc(F)cc2)c2ccc(F)cc2)CCCC1 | 12.8% (inactive) |
| COc1cccc(-c2cc(=O)c3cc(OC)ccc3o2)c1 | 316% (inactive) |
| Cc1ccc2c(Br)cc(Br)c(OC(=O)c3ccccc3)c2n1 | -89.9% (active) |
| O=C(c1ccc(F)cc1)C1CCN(CCCCc2ccccc2)CC1 | 3.6% (inactive) and 8.67% (inactive) |
| CC/C=C\C/C=C\C/C=C\C/C=C\C/C=C\C/C=C\CCC(=O)OCC | 4.98% (inactive) |
| COC(=O)[C@]12CCC(C)(C)C[C@@H]1[C@@H]1C(=O)C=C3[C@]4(C)C=C(C#N)C(=O)C(C)(C)[C@@H]4CC[C@@]3(C)[C@]1(C)CC2 | -87.4% (active) |
| COC(=O)c1c(C)c2c(c(C)c1O)OC(=O)c1c(C)c(Cl)c(O)c(Cl)c1O2 | -3.73% (inactive) |
| c1cc(-c2cnn3cc(-c4ccc(N5CCNCC5)cc4)cnc23)c2cccnc2c1 | -84.7% (active) |
| O=C(O)c1cc2cccc([N+](=O)[O-])c2[nH]1 | 8.58% (inactive) |
| COc1ccc(C[C@H](NC(=O)[C@H](C)NC(=O)CN2CCOCC2)C(=O)N[C@@H](Cc2ccccc2)C(=O)[C@]2(C)CO2)cc1 | -76% (active) |
| N#CC[C@@H](C1CCCC1)n1cc(-c2ncnc3[nH]ccc23)cn1 | 1.99% (inactive) |
| CCCCCCCCO | 2.72% (inactive) |
| Nc1cc2ncnc(Nc3cccc(Br)c3)c2cc1N | 4.16% (inactive) |
| CC(C)[C@@H](N)C(=O)O | 5.34% (inactive) |
| C#C[C@]1(O)CC[C@H]2[C@@H]3CCC4=CC(=O)CC[C@@H]4[C@H]3CC[C@@]21C | -67.2% (inactive) |
| CC(=O)N[C@@H](C=O)[C@@H](O)[C@H](O)[C@H](O)CO | 11.9% (inactive) |
| CO[C@@H]1[C@H](N(C)C(=O)c2ccccc2)C[C@H]2O[C@]1(C)n1c3ccccc3c3c4c(c5c6ccccc6n2c5c31)C(=O)NC4 | -86.8% (active) |
| CCCCCCCCCCCCCCCCCCOC[C@H](COP(=O)(O)OCC[N+](C)(C)C)OC | 5.04% (inactive) |
| CCC(C)[C@H]1O[C@]2(CC[C@@H]1C)C[C@@H]1C[C@@H](C/C=C(\C)[C@@H](OC3C[C@H](OC)C(O[C@H]4C[C@H](OC)[C@@H](O)[C@H](C)O4)[C@H](C)O3)[C@@H](C)/C=C/C=C3\CO[C@@H]4[C@H](O)C(C)=C[C@@H](C(=O)O1)[C@]34O)O2 (some centres not stated) | -67.1% (inactive) |
| CC(C)(S)C(=O)N[C@@H](CS)C(=O)O | -3.42% (inactive) |
| COC[C@@H](c1ccc(C(F)(F)F)cc1)N1CCN(C2(C)CCN(C(=O)c3c(C)ncnc3C)CC2)C[C@@H]1C | 5.59% (inactive) |
| O=c1c(OC2OC(CO)C(O)C(O)C2O)c(-c2ccc(O)c(O)c2)oc2cc(O)cc(O)c12 (configuration not stated) | -1.42% (inactive) |
| O=C1c2ccccc2S(=O)(=O)N1CCCN1CCN(c2ncccn2)CC1 | 6.33% (inactive) |
| COc1ccc(CN(CCN(C)C)c2ncccn2)cc1 | 10.1% (inactive) and 11.2% (inactive) |
| O=C1NC(=O)C(c2cnc3ccccn23)=C1c1cn2c3c(cc(F)cc13)CN(C(=O)N1CCCCC1)CC2 | -84.1% (active) |
| COc1ccc2[nH]c(I)c(CCNC(C)=O)c2c1 | 14.7% (inactive) and -1.11% (inactive) |

| Compound | activity change, negative = inhibition |
| --- | --- |
| CC#C[C@]1(O)CC[C@H]2[C@@H]3CCC4=CC(=O)CCC4=C3[C@@H](c3ccc(N(C)C)cc3)C[C@@]21C | -77.6% (active) and 19.9% (inactive) |
| CN1C(=O)C[C@@H](C(=O)N[C@@H](Cc2cnc[nH]2)C(=O)N2CCC[C@H]2C(N)=O)NC1=O | -66.5% (inactive) |
| O=C(c1ccc(Nc2nccc(-c3cc4ccccc4s3)n2)cc1)N1CCC(N2CCCC2)CC1 | -80.6% (active) and -80.3% (active) |
| c1ccc(Oc2cccnc2)cc1 | 5.26% (inactive) |
| COc1cc2c(N3CCN(C(=O)Nc4ccc(OC(C)C)cc4)CC3)ncnc2cc1OCCCN1CCCCC1 | 11% (inactive) |
| C=C(C)[C@@H]1CC[C@]2(C(=O)O)CC[C@]3(C)[C@H](CC[C@@H]4[C@@]5(C)CC[C@H](OC(=O)CC(C)(C)C(=O)O)C(C)(C)[C@@H]5CC[C@]43C)[C@@H]12 | -18.2% (inactive) |
| CNc1cc(OC)c(C(=O)N[C@@H]2CCN(Cc3ccccc3)[C@H]2C)cc1Cl | 15.3% (inactive) |
| CS(=O)(=O)c1ccc(C(O)[C@H](CF)NC(=O)C(Cl)Cl)cc1 (some centres not stated) | -54.7% (inactive) and -27.8% (inactive) |
| CC(C)(C)c1cc(/C=C(\C#N)C(N)=S)cc(C(C)(C)C)c1O | -82.2% (active) and -86% (active) |
| C[C@@H]1O[C@@]2(CS1)CN1CCC2CC1 (racemic) | 6.56% (inactive) |
| Cc1ccc(OCC(O)C(C)NC(C)C)c2c1CCC2 (configuration not stated) | 14.3% (inactive) |
| COc1cc(NC(=O)c2ccccn2)ccc1Cl | 132% (inactive) |
| CC1(C)O[C@H]2CC(=O)OC[C@]23[C@H]2CC[C@@]4(C)[C@H](c5ccoc5)OC(=O)[C@H]5O[C@]54[C@]2(C)C(=O)C[C@@H]13 | 7.46% (inactive) |
| C=CC(=O)Nc1cc2c(Nc3ccc(F)c(Cl)c3)ncnc2cc1C#CC(C)(C)N1CCN(C)CC1 | -57.7% (inactive) |
| C/C=C/C(=O)N(CC)c1ccccc1C | 14.6% (inactive) and 5.26% (inactive) |
| O=C(NN1C(=O)[C@@H]2[C@@H]3C=C[C@@H]([C@H]4C[C@@H]34)[C@@H]2C1=O)c1ccc(C(F)(F)F)cc1 | 3.93% (inactive) |
| Nc1nc(Cl)nc2c1ncn2[C@H]1C[C@H](O)[C@@H](CO)O1 | -37.2% (inactive) |
| CC(C)[C@H](NS(=O)(=O)c1ccc(-c2ccc(Br)cc2)cc1)C(=O)O | 4.75% (inactive) |
| COC(=O)Nc1nc2ccc(S(=O)c3ccccc3)cc2[nH]1 (configuration not stated) | 1.33% (inactive) and 7.44% (inactive) and -54.7% (inactive) |
| O=[N+]([O-])c1cc(Cl)ccc1S(=O)(=O)N1CCN(Cc2ccccc2)CC1 | 26.6% (inactive) |
| COc1ccc(/C=C/C(=O)c2cc(O)ccc2O)cc1 | 13.6% (inactive) |
| CCCC(C)NC(=O)c1ccc(Cl)c(Cl)c1 (configuration not stated) | 6.33% (inactive) |
| COc1c(-c2ccc3cc(NS(C)(=O)=O)ccc3c2)cc(-n2ccc(=O)[nH]c2=O)cc1C(C)(C)C | 17.6% (inactive) |
| NC(N)=NCC1COC2(CCCCC2)O1 (configuration not stated) | -1.54% (inactive) |
| O=C(O)C1/C(=C\CO)OC2CC(=O)N21 (configuration not stated) | 6.21% (inactive) |
| COc1cc2nc(N3CCCN(C)CC3)nc(NC3CCN(Cc4ccccc4)CC3)c2cc1OC | -91.5% (active) |
